Compound activity deposited in PubChem BioAssay by National Center for Advancing Translational Sciences (NCATS).
uPA surface inh – inhibitors of cell surface uPA generation | 330,000 compounds, 0.31% hits | Potency, µM (titrated, usually from 38.3 µM), usual class: inhibitors | cell surface uPA generation assay, qHTS; active = well fitted inhibition curve with a large enough effect; inconclusive = small, poorly fitted or top-dose-only effect; inactive = no such curve, though single readings can be large or run the other way; tested in mouse RAW 264.7 cells; note: nearly all actives have a fitted effect of over 55% in size
HT1080 IDH1KD tx – HT-1080 IDH1 knockdown cell toxicity (counter line); HT-1080 IDH1 knockdown viability, ATP luminescence, 48 h; Potency, µM (doses to about 46.1 µM), actives largely listed as cytotoxic; 360,000 compounds, 2% hits
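After a 2 h attachment period, IDH1KD HT-1080 cells took pin-transferred compound for 48 h at 37 °C; ATP-based luminescence after 10 min room-temperature reagent incubation reported viability.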
DT40 TDP1 CPT – growth inhibition of DT40 Tdp1-/-;hTDP1 cells with camptothecin (screen for TDP1 inhibitors); chicken DT40 Tdp1-/-;hTDP1 cells + 20 nM CPT, ATP luminescence, 48 h; Potency, µM (highest dose often 46.2 µM), usual class: inhibitors; 420,000 compounds, 12% hits; note: nearly all actives have a fitted effect of over 55% in size
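Chicken DT40 Tdp1-/- cells stably complemented with human TDP1 were seeded at 400 cells/well in medium containing 20 nM camptothecin, exposed to pin-transferred compounds, and grown at 37 °C for at least 48 hr. Viability was read as ATP luminescence.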
HT1080-NT tox – kills 2HG-producing HT-1080-NT fibrosarcoma cells; Potency, µM (highest dose often 46.1 µM), actives largely listed as cytotoxic; 360,000 compounds, 1.6% hits; HT-1080-NT fibrosarcoma viability, CellTiter-Glo ATP luminescence, 48 h;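 note: NT is the 2HG producing partner of a matched IDH1 knockdown line; nearly all actives have a fitted effect of over 55% in size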
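HT-1080-NT; 750 cells/well; 5% FBS RPMI; 48 h compound, 37 degrees C; CellTiter-Glo luminescence; curve fitting and curve-class assignment.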
IL1B secr inh – inhibitors of inflammasome signaling (IL-1 beta secretion); AID 743279; THP-1 LPS/ATP IL-1B secretion, AlphaLISA, 16 h; stronger effect = lower value; activity change, % at 57.5 µM; 360,000 compounds, 4.7% hits; in the data active = activity change below about -50%; inconclusive = mostly about -30% to -49%
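THP-1 cells pretreated 1 hr with compounds (up to 57.5 uM final), then stimulated with LPS (250 ng/mL final) plus ATP (1.25 mM final); secreted IL-1B measured by AlphaLISA after 16 hr, decreased signal indicating inhibition.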
DT40 TDP1 no CPT – qHTS for Inhibitors of human tyrosyl-DNA phosphodiesterase 1 (TDP1): qHTS in cells in absence of CPT; DT40 Tdp1-/- hTDP1 cells, no CPT, ATP luminescence, 48 h; AID 686978, 2013; 420,000 compounds, 15% hits; Potency, µM (top dose mostly 46.2 µM), usual class: inhibitors; note: nearly all actives have a fitted effect of over 55% in size
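Readout: luminescence from CellTiter-Glo after 30 min in the dark at RT. Cells: DT40 Tdp1-/- with stable hTDP1, 400/well. Exposure: compounds alone, ≥48 hr, 37 °C.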
A number is an active result; i = inactive; ? = inconclusive; nt = no result given; [ ] = another dose, or the depositor's remark. This is a sample that favours compounds with a hit; in the whole collection about 19% have one here. Unless noted, calls come from the whole dose curve; as a rule, active = well fitted curve in the direction sought with a large enough effect; inconclusive = small, poorly fitted or top-dose-only effect, or another doubt; inactive = no such curve, though single readings can be large; an effect the other way counts as inactive or inconclusive.

SMILES | uPA surface inh | HT1080 IDH1KD tx | DT40 TDP1 CPT | HT1080-NT tox | IL1B secr inh | DT40 TDP1 no CPT
CCCCCNc1nc(N2CCCC2)c2c(c1C#N)CCN(C)C2 | i | ? | 23µM | 29µM | -51 | 23µM
Cc1nn(-c2ccc(F)cc2)c(Cl)c1/C=N/NC(=O)c1ccc(O)cc1 | i | i | i | i | i | i
Cc1cccc(OCc2cc(=O)n3c(-c4ccccc4)csc3n2)c1C | nt | nt | i | nt | nt | i
COc1ccc(N2CCN(C(=O)c3cc4c(-c5ccccc5F)nn(C)c4s3)CC2)cc1 | nt | nt | ? | nt | nt | 9.2µM
Cc1sc2ncnc(OCC(=O)NC3CCS(=O)(=O)C3)c2c1C (configuration not stated) | i | i | i | i | i | i
C[C@@H]1CC=C[C@H]2[C@H]1C(=O)N(Cc1ccccc1)[C@H]2c1ccc(F)c(/C=C/c2ccccc2)c1 | i | ? | 8.2µM | ? | i | 8.2µM
Cc1cc(C)c(-n2c(SCc3nc4ccccc4s3)n[nH]c2=O)c(C)c1 | i | i | ? | i | -95 | 29µM
CSc1nc(N(C)NC(=O)c2ccccc2)c2ccccc2n1 | i | 0.58µM | 0.58µM | 0.58µM | i | 0.52µM
COc1ccc(NCc2nc3ccccc3n2CCOc2ccccc2)cc1 | i | i | ? | i | -114 | ?
CN(C)CCCn1c(N)c(S(=O)(=O)c2ccccc2)c2nc3ccccc3nc21 | i | i | 18.4µM | i | i | ?
CC(=O)c1ccc(OCC(=O)Nc2cccc(S(=O)(=O)N3CCCC3)c2)cc1 | i | i | 8.2µM | 16µM | i | 9.2µM
O=C(c1ccccc1)N1CCN(c2ccc(NCc3ccc4c(c3)OCO4)cc2)CC1 | ? | ? | 15µM | i | i | 18µM
O=C(c1ccc(F)c(F)c1)N1CCOc2ccc(CN3CCN(CCO)CC3)cc2C1 | nt | nt | i | nt | nt | i
CCN1C(=O)c2ccccc2S(=O)c2ccc(C(=O)NCc3ccc(C)cc3)cc21 (configuration not stated) | nt | nt | i | nt | nt | i
C=C1CCC2C(C)(CO)C(O)CCC2(C)C1C/C=C1\C(=O)OCC1O (configuration not stated) | nt | i | 4µM | i | nt | 5µM
CCOc1ccc(CCNC(=O)c2ccc(S(=O)(=O)N3CCCC3)cc2)cc1OCC | i | i | ? | i | i | ?
CC1CCN(c2ccccc2NC(=S)NC(=O)C(C)(C)C)CC1 | i | i | ? | ? | i | ?
Cn1nc(C(=O)NCc2ccccc2)c2ccccc2c1=O | i | i | i | i | i | i
CCN(CC)S(=O)(=O)c1ccc(S(=O)(=O)N2CCN(C(=O)c3ccco3)CC2)cc1 | i | i | i | i | i | i
Cc1cc(NC(=O)CSc2nc3c(c(=O)n2-c2ccccc2)SC(C)C3)no1 (configuration not stated) | i | i | ? | i | i | 20.6µM
Cc1cc2cc(CCNC(=O)c3ccc(S(=O)(=O)N4CCOCC4)cc3)c(=O)[nH]c2cc1C | i | i | 16.4µM | i | ? | 18.4µM
CC(=O)Nc1ccc(SCC(=O)c2c(N)n(Cc3ccccc3)c(=O)n(C)c2=O)cc1 | i | i | ? | i | i | 8.2µM
CCOc1cccc2sc(N3CCN(C(=O)c4ccco4)CC3)nc12 | nt | nt | 14.6µM | nt | nt | 16.4µM
CC(C)CN1CCCC(N2CCN(c3cccc(Cl)c3)CC2)C1 (configuration not stated) | i | i | i | i | i | i
CSc1ccc(CCNC(=O)c2ccc(-n3c(C)cc4c3CCC(C)C4)cc2)cc1 (configuration not stated) | nt | nt | i | nt | nt | i
SMILES | uPA surface inh | HT1080 IDH1KD tx | DT40 TDP1 CPT | HT1080-NT tox | IL1B secr inh | DT40 TDP1 no CPT
O=C(C1=C[C@@H](c2coc3ccccc3c2=O)C[C@@H](OCc2ccc(CO)cc2)O1)N1CCN(Cc2ccc3c(c2)OCO3)CC1 | i | i | 20.6µM | i | ? | 14.6µM
O=C(C(=O)N1CCN(c2ccccc2F)CC1)c1cn(CC(=O)N2CCCC2)c2ccccc12 | nt | i | i | i | i | i
COC(=O)c1cc2sccc2n1Cc1c(C)cc(C)cc1C | nt | nt | i | nt | nt | ?
Cc1ccc(C(C)C)c(OCC(=O)NCC(c2cccs2)N2CCOCC2)c1 (configuration not stated) | i | i | 26µM | i | ? | 13µM
Cc1c(CC(=O)NCC(C)C)c(=O)oc2cc3c(cc12)CCC(C)(C)O3 | i | i | 16µM | i | ? | 18µM
Cn1c(SCC(=O)NNC(=O)c2ccccc2)nnc1C(F)(F)F | i | i | i | i | i | i
Cc1cccc(/C=N/n2c(C)nc3ccccc3c2=O)c1 | i | i | i | i | i | ?
COc1ccc(C(C)NCCC(c2ccc(OC(C)C)cc2)c2ccccc2OC)cc1 (configuration not stated) | i | ? | 5.8µM | 15µM | -98 | 5.8µM
CCOC(=O)COc1ccc(C(=O)c2ccccc2)c(O)c1 | i | i | i | i | i | i
CC(=NNC(=S)Nc1ccc(C)cc1)c1ccccn1 | i | ? | 0.018µM | ? | ? | 0.018µM
CN1c2ccccc2-c2nc3ccccc3n2C1c1ccncc1 (configuration not stated) | i | i | i | i | i | ?
COc1ccccc1NS(=O)(=O)c1cccc(-n2c(O)c(C=Nc3ccccc3C(=O)O)c3ccccc3c2=O)c1 | i | ? | ? | ? | i | 13µM
CCCCCOc1ccc(Cn2c(=O)oc3ccccc32)cc1 | nt | nt | i | nt | nt | i
O=C1c2c(O)ccc(O)c2C(=O)c2c(NCCNCCO)ccc(NCCNCCO)c21 | i | 23.1µM | 0.184µM | 1.46µM | -102.0 | 0.0326µM
CSc1ccc(CCNC(=O)C2CCCN(S(=O)(=O)N(C)c3ccc(F)cc3)C2)cc1 (configuration not stated) | nt | nt | 6.5µM | nt | nt | 9.2µM
CC(C)CNC(=S)N1CCC(C(=O)c2ccc(F)cc2)CC1 | i | i | ? | i | i | ?
CCc1cccc(NC(=O)Cn2c(=O)c3cccn3c3ccccc32)c1 | i | i | i | i | i | ?
CCOC(=O)C1(C)CCN1C(=O)c1ccco1 (configuration not stated) | nt | i | i | i | i | i
O=C(Nc1cc(S(=O)(=O)N2CCOCC2)ccc1N1CCCCC1)c1ccccc1 | i | i | ? | i | ? | 21µM
COc1cccc(CNC(=O)c2oc3c(c2C)-c2nn(Cc4cccc(Cl)c4)cc2CC3)c1 | nt | nt | ? | nt | nt | 18µM
Cc1cc(C)c2c(CC(=O)NN(C)C)coc2c1 | i | i | i | i | i | i
